The viability is a read-out of living cells in per cent, often relative to untreated cells.

The source made the active and inactive calls.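 The calls were made as follows: active = viability at 10 µM of 29.74% or lower, 3 SD below the compound median; inactive = the rest.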

In PubChem BioAssay AID1004 (SRMLSC, 2008) one finds viability data, which are given here for 20 compounds.

The experiment is described as follows: viability of HCT116 lacking mutant beta-catenin – cell-based, DP diverse set, validation, pilot screen (AID 1004). Conditions: HCT116 (mutant beta-catenin deleted) viability, CellTiter-Glo, 60 h; at 10 µM; hits give low values. (In general: ATP-based viability assays read luminescence as a measure of living cells.)
For the compound `C[C@@H]1CC[C@]2(C(=O)O)CC[C@]3(C)C(=CCC4[C@@]5(C)C[C@@H](O)[C@H](O)[C@@](C)(CO)C5[C@H](O)C[C@]43C)C2[C@H]1C` (stereo not given in full), the viability is 95.4% (inactive).

In the case of `O=C1OC2(c3ccc(O)cc3Oc3cc(O)ccc32)c2ccccc21`, the viability was 96.5% (inactive).

Consider `COc1ccc(Cl)cc1C(=O)NCCc1ccc(S(=O)(=O)NC(=O)NC2CCCCC2)cc1`, for which the viability is 97% (inactive).

Take `COc1ccc(CCN2CCC(Nc3nc4ccccc4n3Cc3ccc(F)cc3)CC2)cc1`: the viability is 44.6% (inactive).

Turning to `COC(=O)CCc1c(C)[nH]c(C(=O)OCc2ccccc2)c1C`, the viability was 100% (inactive).

In the case of `CN1C2CCC1CC(OC(=O)C(CO)c1ccccc1)C2` (stereo not given), the viability is 97.1% (inactive).

In the case of `O=c1c(-c2ccc(O)cc2)coc2cc(O)ccc12`, the viability was 91% (inactive).

On to `C[C@@H]1C(=O)O[C@@H]2CC34C5CC(C(C)(C)C)[C@]36C(O)C(=O)O[C@@H]6O[C@@]4(C(=O)O5)[C@@]12O` (stereo not given in full), for which the viability was 72.1% (inactive).

As for `C[C@@H]1CC[C@]2(C(=O)O)CC[C@]3(C)C(=CCC4[C@@]5(C)C[C@@H](O)[C@H](O)[C@@](C)(CO)C5CC[C@]43C)C2[C@H]1C` (stereo not given in full), the viability is 100% (inactive).

Take `CCN(CC)C(=S)SSC(=S)N(CC)CC`: the viability is 76.5% (inactive).

Regarding `CCOC(=O)c1c(N)sc(C)c1-c1ccccc1`, the viability was 108% (inactive).

Regarding `COC(=O)Nc1nc2ccc(C(=O)c3cccs3)cc2[nH]1`, the viability was 38.8% (inactive).

Regarding `C=C1OC(CO)(n2cnc3c(N)ncnc32)C(O)C1O` (stereo not given), the viability is 95.1% (inactive).

For the compound `COc1cc(-c2ccc(=O)[nH]n2)ccc1OC(F)F`, the viability was 105% (inactive).

For the compound `COc1ccc(CCN(C)CCCC(C#N)(c2ccc(OC)c(OC)c2)C(C)C)cc1OC` (stereo not given), the viability is 88.8% (inactive).

As to `C[C@H]1c2cccc(O)c2C(O)=C2C(=O)[C@]3(O)C(O)=C(C(N)=O)C(=O)[C@@H](N(C)C)[C@@H]3[C@@H](O)[C@@H]21`, the viability is 107% (inactive).

`COc1ccc2nc(S(=O)Cc3ncc(C)c(OC)c3C)[nH]c2c1` (stereo not given): the viability was 96.8% (inactive).

`CSc1ccc(/C=C2/C(C)=C(CC(=O)O)c3cc(F)ccc32)cc1`: the viability is 96% (inactive).

On to `C[C@@H]1C[C@@H]([C@@H](C)CC2CC(=O)NC(=O)C2)C(=O)[C@@H](C)C1`, for which the viability was 27.8% (active).

On to `CO[C@@H]1[C@@H](OC(N)=O)[C@@H](O)[C@H](Oc2ccc3c(O)c(NC(=O)c4ccc(O)c(CC=C(C)C)c4)c(=O)oc3c2C)OC1(C)C`, for which the viability was 99.5% (inactive).
